Molecules are shown by their SMILES. Unmarked numbers belong to inactive results. Records with an inconclusive call do not appear. Activity calls are given as the source filed them. The call rests on the fitted dose curve; in most records, active means well fitted curve in the direction sought with a large enough effect; inconclusive means small, poorly fitted or top-dose-only effect, or another doubt; inactive means no such curve, though single readings can be large; an effect the other way counts as inactive or inconclusive.

This note sets out measurements from PubChem BioAssay (NCATS).

In experiment [1] the target is Glutathione peroxidase 1 (Homo sapiens) (UniProt P07203). The experiment can be described thus: Primary qHTS Assay for Inhibitors of Recombinant Selenoprotein Glutathione Peroxidase 1 (GPX1) (AID 1845191). Further: nearly all actives have a fitted effect of over 65% in size. On activity, negative = inhibition: on the % scale 0 is the no-effect control and ±100 the full control effect. Put shortly: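 GR-coupled assay: compounds preincubated 30 min at room temperature with GPX1, then reaction started with CHP; final 10 nM GPX1, 1 mM GSH, 0.5 mM CHP, 0.5 mM NADPH, 100 nM GR, 0.01% BSA, pH 7.5 Tris buffer. NADPH fluorescence (340/450 nm) read at 0 and 15 min.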
Sequence of Glutathione peroxidase 1 (Homo sapiens) (P07203 whole entry, looked up): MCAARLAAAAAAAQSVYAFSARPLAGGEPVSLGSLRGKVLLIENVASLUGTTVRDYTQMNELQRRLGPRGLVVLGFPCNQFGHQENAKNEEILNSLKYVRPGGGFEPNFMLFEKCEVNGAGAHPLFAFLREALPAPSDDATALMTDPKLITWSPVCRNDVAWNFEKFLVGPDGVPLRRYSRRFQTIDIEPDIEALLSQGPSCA
In general terms: Quantitative high-throughput screening tests each substance at several concentrations.

The target in experiment [2] is Phospholipid hydroperoxide glutathione peroxidase GPX4 (Homo sapiens) (UniProt P36969). Kind of experiment: Primary qHTS Assay for Inhibitors of Recombinant Selenoprotein Glutathione Peroxidase 4 (GPX4) (AID 1845192). Further: nearly all actives have a fitted effect of over 65% in size. On activity change, negative = inhibition: series mostly up to about 50 µM; on the % scale 0 is the no-effect control and ±100 the full control effect. An outline of the steps:
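GR-coupled assay: recombinant GPX4 preincubated 30 min with compound at room temperature; final 200 nM GPX4, 1 mM GSH, 0.5 mM cumene hydroperoxide, 0.5 mM NADPH, 100 nM GR, 0.01% BSA, pH 7.5 Tris. NADPH fluorescence (340/450 nm) read at 0 and 15 min.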

Experiment [3] has as its target Luciferin 4-monooxygenase (Photinus pyralis) (UniProt P08659). The experiment can be described thus: Primary firefly luciferase (FLuc) qHTS assay for identification of artifact compounds. (AID 1845220). Further: nearly all actives have a fitted effect of over 60% in size.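 On activity change, negative = inhibition: series mostly up to about 54 µM; plate controls were DMSO vehicle for no effect and no enzyme for full effect.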 An outline of the steps:
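Titrated compounds were incubated 15 min at RT, protected from light, with luciferin and ATP at 10 uM; reaction started with 10 nM FLuc, luminescence imaged at 5 min, and concentration-response fitted by Hill equation.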

Experiment [4] is described as follows: Primary fluorescence-based thiol-reactive (MSTI) qHTS assay for identification of artifact compounds. (AID 1845221). Further: nearly all actives have a fitted effect of over 65% in size. Further: potency means the concentration at half of the fitted maximal effect.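 On activity change, negative = thiol reactive: series mostly up to about 54 µM; thiol-reactive compounds lower the probe fluorescence signal.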 An outline of the steps:
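In PBS pH 7.4 with 2% DMSO, each compound met 4 uM MSTI for one hour at ambient temperature, shielded from light, before fluorescence detection.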

The subject of experiment [5] is Nanoluciferase (engineered Oplophorus gracilirostris luciferase). The experiment can be described thus: Primary Nanoluciferase (NLuc) qHTS assay for identification of artifact compounds. (AID 1845222).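 Further: NLuc secreted into diluted conditioned medium of S16 cells; series mostly up to about 54 µM; 0% = DMSO and -100% = no enzyme.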 An outline of the steps:
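qHTS format, against NLuc in S16 cell-conditioned medium. Nano-Glo substrate 1:100 was added after 15 min at room temperature. Luminescence was taken after a further 5 min.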

Sequence of Phospholipid hydroperoxide glutathione peroxidase GPX4 (Homo sapiens) (P36969 whole entry, looked up): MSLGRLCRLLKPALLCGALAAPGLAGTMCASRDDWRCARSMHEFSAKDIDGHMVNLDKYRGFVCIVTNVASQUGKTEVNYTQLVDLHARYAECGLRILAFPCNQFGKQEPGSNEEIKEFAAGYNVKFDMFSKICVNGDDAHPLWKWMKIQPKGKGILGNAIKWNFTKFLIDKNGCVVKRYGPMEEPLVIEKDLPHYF

Consider `N[C@@H]1c2cccnc2[C@H](OC(=O)N2CCC(n3c(=O)[nH]c4ncccc43)CC2)CC[C@H]1c1cccc(F)c1F`, for which the Potency result in experiment [1], in experiment [2], in experiment [3], in experiment [4] and in experiment [5] was “inactive” in each case.

With `CCN1CCC[C@@H]1CNC(=O)c1ccc2c(c1)NC(=O)c1cccc(C)c1S2`, the Potency entry in experiment [1], in experiment [2], in experiment [3], in experiment [4] and in experiment [5] was “inactive” in each case.

For the molecule `CC1(C)CCCC2(C)C1C(=O)C=C(C(=O)O)C2(O)C(=O)O` (stereo not given), the Potency result in experiment [1], in experiment [2], in experiment [3] and in experiment [5] was “inactive” throughout. Besides, the Potency in experiment [4] was 9.47 µM (active).

On to `COc1c(C(C)C)c(O)c(O)c2c1C(OC)[C@H]1OC(=O)[C@@]23CCCC(C)(C)[C@H]13` (stereo not given in full), for which the Potency result in experiment [1], in experiment [2], in experiment [3] and in experiment [5] was “inactive” in each case. In addition, the Potency in experiment [4] was 2.93 µM (active).

Take `COc1cccc(CN(C(=O)CC(C)(C)C)[C@H]2C[C@H](C(=O)N3CCNCC3)N(Cc3ccc4c(c3)OCO4)C2)c1`: the Potency result in experiment [1], in experiment [2], in experiment [3], in experiment [4] and in experiment [5] was “inactive” throughout.

For the molecule `C=C1CCN([C@H](C)[C@](O)(Cn2cncn2)c2ccc(F)cc2F)CC1`, the Potency result in experiment [1], in experiment [2], in experiment [3], in experiment [4] and in experiment [5] was “inactive” in each case.

`CN1CCN(c2ccc(OC(F)(F)F)c(Nc3ncc4c(n3)-c3c(c(C(N)=O)nn3CCO)CC4)c2)CC1`: the Potency entry in experiment [1], in experiment [2], in experiment [3], in experiment [4] and in experiment [5] was “inactive” each time.

Consider `COC1CC(=O)C23C(=O)NC(Cc4c[nH]c5ccccc45)C2C(C)C2(C)OC2C3/C=C/CC(C)CC1O` (stereo not given), for which the Potency entry in experiment [1], in experiment [2], in experiment [3], in experiment [4] and in experiment [5] was “inactive” throughout.

Take `O=C(C1CCCCC1)N(CCN1CCN(c2ccccc2O)CC1)c1ccccn1`: the Potency entry in experiment [1], in experiment [2], in experiment [3], in experiment [4] and in experiment [5] was “inactive” in each case.

For `CC(=O)O[C@H]1C[C@H](OC(C)=O)[C@]2(C)[C@H](CC[C@@]34O[C@@H]3C3=C(C)C(=O)O[C@@H]3C[C@H]42)C1(C)C`, the Potency entry in experiment [1], in experiment [2], in experiment [3], in experiment [4] and in experiment [5] was “inactive” each time.

Take `CO[C@H]1[C@@H](O)[C@H](O[C@H]2CC[C@@]3(C)C(CCC4C3CC[C@]35COC6(COC(=O)C6)C3CCC45O)C2)O[C@@H](C)[C@@H]1OC1OC(CO)C(OC2OC(CO)C(O)C(O)C2O)C(O)C1O` (stereo not given in full): the Potency entry in experiment [1] and in experiment [2] was “inactive” throughout. Also, in experiment [3], the activity change, negative = inhibition is -4.26% [at 11.6 µM]. For the same molecule, the activity change, negative = thiol reactive in experiment [4] was 77.5% [at 11.5 µM]. Also, the activity, negative = inhibition in experiment [5] was -0.128% [at 11.6 µM].

`COc1cc(O)c2c(c1)/C=C/C[C@H](O)[C@H](O)C(=O)/C=C\C[C@H](C)OC2=O`: the Potency entry in experiment [1], in experiment [2], in experiment [3], in experiment [4] and in experiment [5] was “inactive” in each case.

Take `COc1cc(F)c(C(C)C)cc1-c1ccc(C(F)(F)F)cc1CN1C(=O)OC(c2cc(C(F)(F)F)cc(C(F)(F)F)c2)C1C` (stereo not given): the Potency entry in experiment [1], in experiment [2], in experiment [3], in experiment [4] and in experiment [5] was “inactive” in each case.

In the case of `C[C@@H]1O[C@@H](O[C@H]2[C@H](O[C@H]3CC[C@@]4(C)C(CC[C@]5(C)C4C=C[C@]46OC[C@@]7(CCC(C)(C)C[C@H]74)[C@@H](O[C@@H]4O[C@@H](C)[C@H](O)[C@@H](O)[C@H]4O)C[C@]65C)[C@]3(C)CO)O[C@H](CO)[C@@H](O)[C@@H]2O[C@@H]2O[C@H](CO)[C@@H](O)[C@H](O)[C@H]2O)[C@H](O)[C@H](O)[C@H]1O` (stereo not given in full), the Potency entry in experiment [1] and in experiment [2] was “inactive” in each case. The outcome in experiment [3] is “inactive [at 11.6 µM]”. For the same molecule, the activity change, negative = thiol reactive in experiment [4] was 75.2% [at 11.5 µM]. For the same molecule, the activity, negative = inhibition in experiment [5] is 3.17% [at 11.6 µM].

`CO[C@@H]1CC(OC2CCC3(C)C(CCC45CCC(C6=CC(=O)OC6)C(C)(CCC43)C5=O)C2)O[C@H](C)[C@@H]1O[C@@H]1O[C@H](CO[C@@H]2O[C@H](CO)[C@@H](O)[C@H](O)[C@H]2O)[C@@H](O)[C@H](O)[C@H]1O` (stereo not given in full): the Potency result in experiment [1] and in experiment [2] was “inactive” each time. For the same molecule, the activity change, negative = inhibition in experiment [3] is -4.2% [at 11.6 µM]. Besides, in experiment [4], the activity change, negative = thiol reactive was -1.23% [at 11.5 µM]. The activity, negative = inhibition in experiment [5] was -1.95% [at 11.6 µM].

As for `CCCOc1ccc(CCc2nc3cc(-c4c(C)noc4C)ccc3n2CCN2CCOCC2)cc1`, the Potency entry in experiment [1], in experiment [2], in experiment [3], in experiment [4] and in experiment [5] was “inactive” throughout.

Regarding `CN1CCC(c2cn(C)c3ccc(OS(=O)(=O)c4c(F)cccc4F)cc23)CC1`, the Potency entry in experiment [1], in experiment [2], in experiment [3], in experiment [4] and in experiment [5] was “inactive” each time.

Turning to `C=C1/C(=C/C=C2\CCC[C@]3(C)[C@@H]([C@H](C)CC[C@@H](O)C(C)(C)O)CC[C@@H]23)C[C@@H](O)C[C@@H]1O`, the Potency result in experiment [1], in experiment [2], in experiment [3], in experiment [4] and in experiment [5] was “inactive” each time.

`CC(=O)O[C@H]1CC(C)(C)CC2[C@]13CO[C@@]21CCC2[C@@]4(C)CC[C@H](O[C@@H]5OC[C@H](O[C@@H]6O[C@H](CO)[C@@H](O)[C@H](O)[C@H]6O[C@@H]6OC[C@@H](O[C@@H]7O[C@H](CO)[C@@H](O)[C@H](O)[C@H]7O)[C@H](O)[C@H]6O)[C@H](O)[C@H]5O[C@@H]5O[C@H](CO)[C@@H](O)[C@H](O)[C@H]5O)[C@@](C)(CO)C4CC[C@@]2(C)[C@]1(C)C[C@H]3O` (stereo not given in full): the figures for the activity, negative = inhibition in experiment [1] and in experiment [5] were 2.15% [at 9.52 µM] and 2.8% [at 11.6 µM], respectively. Further, the activity change, negative = inhibition in experiment [2] was 4.48% [at 9.73 µM]; in experiment [3], 3.87% [at 11.6 µM]. Further, the activity change, negative = thiol reactive in experiment [4] is 133% [at 11.5 µM].

On to `CNCCN1CCC(c2cc(CN(C)C(=O)c3cccc(Oc4ccccc4)c3)ccn2)CC1`, for which the Potency entry in experiment [1], in experiment [2], in experiment [3], in experiment [4] and in experiment [5] was “inactive” each time.

For `C=C(C)C(=O)O[C@H]1/C(C=O)=C\CC/C(CO)=C/[C@H]2OC(=O)C(=C)[C@@H]2[C@@H]1OC`, the Potency entry in experiment [1], in experiment [2], in experiment [3] and in experiment [5] was “inactive” in each case. The Potency in experiment [4] was 3.69 µM (active).
